From PubChem BioAssay (NCI)
Compounds without any hit were thinned out: in the full panel of roughly 83,000, 20% have a hit.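 Step 1: grow cells in 96-well plates. Step 2: add test compound at a single concentration. Step 3: incubate 48 h. Step 4: record percent growth.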 The source made the active and inactive calls. Rule for the calls: active = growth percent below 10; inactive = the rest.

test system: MDA-MB-435 melanoma; experiment: NCI-60 one-dose screen, 48 h (100 = growth as untreated, 0 = no growth, -100 = all killed); details: 10 µM

**Q.** How did the growth turn out when `O=C(/C=C/c1ccco1)c1nc2ccccc2n1Cc1ccc(Br)cc1` was run?
**A.** 15.2% (inactive)

**Q.** `O=C(/C=C/c1ccco1)c1nc2ccccc2n1Cc1ccc(F)cc1` was tested. Which growth did it give?
**A.** 77% (inactive)

**Q.** How did the growth turn out when `COc1cc2cc(C(=O)N3C[C@@H](CCl)c4c3cc(OC(=O)N3CCN(C)[C@@H]5CSSC[C@@H]53)c3ccccc43)[nH]c2c(OC)c1OC` was run?
**A.** -86.8% (active)

**Q.** How did the growth turn out when `C#CC[Se]C(=O)c1ccc2n[se]nc2c1` was run?
**A.** 85.9% (inactive)

**Q.** `O=C(/C=C/c1ccc(Cl)cc1Cl)c1nc2ccccc2n1Cc1ccc(F)cc1` was tested. Which growth did it give?
**A.** 43.9% (inactive)

**Q.** With `O=C(/C=C/c1ccc(Cl)cc1)c1nc2ccccc2n1Cc1ccc(Br)cc1` as the molecule, how does the growth read?
**A.** 54.2% (inactive)

**Q.** How did the growth turn out when `CCOP(=O)(OCC)C(NC(C)=O)C(=O)SCCN` (centres undefined) was run?
**A.** 111% (inactive)

**Q.** Which growth does the source give for `COc1cc2cc(C(=O)N3C[C@@H](CCl)c4c3cc(OC(=O)N3CCN(C)[C@@H]5CSSC[C@H]53)c3ccccc43)[nH]c2c(OC)c1OC` here?
**A.** -65.9% (active)

**Q.** `COc1ccc2cc([C@H](C)C(=O)[Se]CCC#N)ccc2c1` was tested. Which growth did it give?
**A.** -69.7% (active)

**Q.** For `CC12OOC(C)(OO1)C2CCC(=O)OCCNc1ccnc2cc(Cl)ccc12` (centres undefined), which growth is on record?
**A.** 31.3% (inactive)

**Q.** With `CC(C)N=C([Se])NC(=O)c1cccs1` as the molecule, how does the growth read?
**A.** 37.4% (inactive)

**Q.** Which growth does the source give for `Cc1ccc2[nH]c(=S)n(-c3ccc(F)cc3)c(=O)c2c1` here?
**A.** 104% (inactive)

**Q.** Which growth does the source give for `CCOC(=O)C1=C(Nc2ccccc2)C(=O)OC12C(=O)Nc1ccccc12` (centres undefined) here?
**A.** 108% (inactive)

**Q.** With `CC12CCC3(CCC(=O)NCCCNc4ccnc5cc(Cl)ccc45)[C@@](C)(OO[C@]3(C)O1)O2` as the molecule, how does the growth read?
**A.** 18.3% (inactive)
